Structures are written as SMILES. Values joined by “and” are separate entries in the source; they are usually repeats but may differ in a detail not shown here. Identical values can stand only once. ± gives the standard deviation of the averaged measurements. Over roughly 1,700 compounds, “fraction of GFP-LC3-positive cells (≥5 vesicles/cell)” has its median near 0.43; the highest 2% begin near 0.81. Only a selection was taken, and the highest values are over-represented in it overall.

This assay has as its system CbCln3 Δex7/8/Δex7/8 GFP-LC3 cerebellar neuronal cells. Put plainly: fraction of GFP-LC3-positive cells (≥5 vesicles/cell); higher = more autophagosome accumulation. In a few lines:
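Wild-type or mutant CbCln3 cerebellar cells stably expressing GFP-LC3 (2 × 10^3/well, 384-well) received ~50 nL compound in DMSO by pin transfer, in duplicate, for 24 h at 33 °C. Hoechst 33342 and LysoTracker Red were added for the final 30 min before 3.2% PFA fixation and 10× imaging of three fields per well. CellProfiler counted GFP-LC3 vesicles per cell. The value is the fraction of cells with 5 or more vesicles, averaged over duplicates, with out-of-focus images excluded.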
Regarding `CC1/C=C/C=C/CC/C=C/C=C/C=C/C=C/C(O[C@@H]2O[C@H](C)[C@@H](O)[C@H](N)[C@@H]2O)CC(O)C(C(=O)O)C(O)CC(=O)CC(O)C(O)CCC(O)CC(O)CC(O)CC(=O)OC(C)C(C)C1O` (some centres undefined) [Nystatine], the “fraction of GFP-LC3-positive cells” value was found to be 0.294.

For the molecule `CC(=O)Oc1ccccc1C(=O)Oc1ccccc1C(=O)O` [Acetylsalicylsalicylic acid], the “fraction of GFP-LC3-positive cells” value worked out at 0.354.

As to `CC(=O)OCOC(=O)CN(CC(=O)OCOC(C)=O)c1ccccc1OCCOc1ccccc1N(CC(=O)OCOC(C)=O)CC(=O)OCOC(C)=O`, the “fraction of GFP-LC3-positive cells” value came to 0.851.

Turning to `COc1cc2nc(N3CCN(C(=O)C4CCCO4)CC3)nc(N)c2cc1OC.Cl` (centres undefined) [Terazosin hydrochloride], the “fraction of GFP-LC3-positive cells” value was 0.396.

On to `COc1cc2nc(N3CCN(C(=O)c4ccco4)CC3)nc(N)c2cc1OC.Cl` [Prazosin hydrochloride], for which the “fraction of GFP-LC3-positive cells” value was determined as 0.669.

Turning to `COc1cc2nc(N3CCN(C(=O)c4ccco4)CC3)nc(N)c2cc1OC` [prazocin], the “fraction of GFP-LC3-positive cells” value is 0.931.

In the case of `CCCCC/C=C\C/C=C\C=C\[C@@H](O)C/C=C\CCCC(=O)O`, the “fraction of GFP-LC3-positive cells” value came to 0.479.

In the case of `Nc1nc2c(ncn2COCCO)c(=O)[nH]1` [Acyclovir], the “fraction of GFP-LC3-positive cells” value stood at 0.421.

For `Nc1nc2[nH]nnc2c(=O)[nH]1` [Azaguanine-8], the “fraction of GFP-LC3-positive cells” value amounted to 0.845.

On to `CCCOc1ccccc1-c1nc2[nH]nnc2c(=O)[nH]1` [zaprinast], for which the “fraction of GFP-LC3-positive cells” value came out at 0.222.

As to `CN(C)CCOC(c1ccccc1)c1ccccc1.Cl` [Diphenhydramine hydrochloride], the “fraction of GFP-LC3-positive cells” value came out at 0.531.

Turning to `CCCCC[C@H](O)/C=C/C=C\C/C=C\CCCCC(=O)O`, the “fraction of GFP-LC3-positive cells” value was determined as 0.403.

As to `CCCCC(CC)CNC(=N)NC(=N)NCCCCCCNC(=N)NC(=N)NCC(CC)CCCC.Cl.Cl` (centres undefined) [Alexidine dihydrochloride], the “fraction of GFP-LC3-positive cells” value turned out to be 0.537.

As to `CCCNC(C)C(=O)Nc1ccccc1C.Cl` (centres undefined) [Prilocaine hydrochloride], the “fraction of GFP-LC3-positive cells” value amounted to 0.359.

In the case of `C=CCOc1ccccc1OCC(O)CNC(C)C.Cl` (centres undefined) [Oxprenolol hydrochloride], the “fraction of GFP-LC3-positive cells” value amounted to 0.366.

Regarding `Cl.OCCN1CCN(CC/C=C2/c3ccccc3Sc3ccc(Cl)cc32)CC1` [Zuclopenthixol hydrochloride], the “fraction of GFP-LC3-positive cells” value was determined as 0.542.

On to `O=c1cc(-c2ccc(O)cc2)oc2cc(O)cc(O)c12` [Apigenin], for which the “fraction of GFP-LC3-positive cells” value stood at 0.432.

As to `CCCCCC(=O)/C=C/[C@H]1[C@H](O)CC(=O)[C@@H]1C/C=C\CCCC(=O)O` [15-Keto-prostaglandin E2], the “fraction of GFP-LC3-positive cells” value worked out at 0.471.

In the case of `NS(=O)(=O)c1cc2c(cc1Cl)N=C(CSCc1ccccc1)NS2(=O)=O` [Benzthiazide], the “fraction of GFP-LC3-positive cells” value worked out at 0.293.

Take `CS(=O)(=O)Nc1ccc([N+](=O)[O-])cc1Oc1ccccc1` [Nimesulide]: the “fraction of GFP-LC3-positive cells” value is 0.391.

Regarding `CC(C)NC[C@H](O)c1ccc(O)c(O)c1.Cl` [(-)-Isoproterenol hydrochloride], the “fraction of GFP-LC3-positive cells” value is 0.349.

As for `CN(C(=O)C(Cl)Cl)c1ccc(OC(=O)c2ccco2)cc1` [Diloxanide furoate], the “fraction of GFP-LC3-positive cells” value was 0.372.

For the molecule `Cl.c1ccc2c(c1)CCCC2C1=NCCN1` (centres undefined) [Tetrahydrozoline hydrochloride], the “fraction of GFP-LC3-positive cells” value was 0.357.

For the molecule `CC(C)C[C@H](NC(=O)[C@H]1CCCN1C(=O)OCc1ccccc1)C(=O)NCC(=O)NO`, the “fraction of GFP-LC3-positive cells” value was determined as 0.442.

Turning to `Cn1cc(C2=C(c3cn(CCCSC(=N)N)c4ccccc34)C(=O)NC2=O)c2ccccc21`, the “fraction of GFP-LC3-positive cells” value turned out to be 0.854 ± 0.15.

With `CN(C)CCCn1cc(C2=C(c3c[nH]c4ccccc34)C(=O)NC2=O)c2ccccc21`, the “fraction of GFP-LC3-positive cells” value was 0.583 and 0.599.

With `CN(C)CCC=C1c2ccccc2C=Cc2ccccc21.Cl` [Cyclobenzaprine hydrochloride], the “fraction of GFP-LC3-positive cells” value was found to be 0.513.

Take `CC[C@]1(O)C[C@@H]2CN(CCc3c([nH]c4ccccc34)[C@@](C(=O)OC)(c3cc4c(cc3OC)N(C)[C@H]3[C@@](O)(C(=O)OC)[C@H](OC(C)=O)[C@]5(CC)C=CCN6CC[C@]43[C@@H]65)C2)C1.O=S(=O)(O)O` [vinblastine]: the “fraction of GFP-LC3-positive cells” value came out at 0.848.

Turning to `CC/C=C\C/C=C\C/C=C\CCCCCCCCCCCC(=O)O` [Docosatrienoic acid (22:3 N-3)], the “fraction of GFP-LC3-positive cells” value stood at 0.466.

As to `CC/C=C\C/C=C\C/C=C\CCCCCCCCCCCC(=O)O`, the “fraction of GFP-LC3-positive cells” value turned out to be 0.417.

In the case of `CC/C=C\C/C=C\C/C=C\CCCCCCCCCCCC(=O)O` [Docosatrienoic acid (22:3 n-3)], the “fraction of GFP-LC3-positive cells” value came to 0.541.

Consider `CC[N+](C)(C)c1cccc(O)c1.[Cl-]` [Edrophonium chloride], for which the “fraction of GFP-LC3-positive cells” value worked out at 0.407.

For the molecule `CC(C)NNC(=O)c1ccncc1.O=P(O)(O)O` [Iproniazide phosphate], the “fraction of GFP-LC3-positive cells” value is 0.489.

As to `CNCCCN1c2ccccc2CCc2ccccc21.Cl` [Desipramine hydrochloride], the “fraction of GFP-LC3-positive cells” value was determined as 0.486.

As for `CN(C)CCOC(C)(c1ccccc1)c1ccccn1.O=C(O)CCC(=O)O` (centres undefined) [Doxylamine succinate], the “fraction of GFP-LC3-positive cells” value was determined as 0.314.

On to `O=C(NCC1CCCCN1)c1cc(OCC(F)(F)F)ccc1OCC(F)(F)F` (centres undefined), for which the “fraction of GFP-LC3-positive cells” value turned out to be 0.524.

Regarding `c1ccc2[nH]c(-c3cscn3)nc2c1` [Tiabendazole], the “fraction of GFP-LC3-positive cells” value was determined as 0.326.

For `CC[C@H]1[C@@H]2C=C[C@@H]3[C@H]4C/C=C\C(=O)NCCC[C@@H]5NC(=O)C(=C5O)C(=O)CC[C@@H]4C[C@@H]3[C@H]2C[C@H]1C` [Ikarugamyin], the “fraction of GFP-LC3-positive cells” value is 0.921.

Turning to `CCCCCCCC/C=C\CCCCCCCC(=O)NCCc1ccc(O)c(O)c1` [Oleoyl dopamine], the “fraction of GFP-LC3-positive cells” value was determined as 0.611.

Regarding `CCCCC/C=C\C=C\C(O)CCCCCCCC(=O)O` (racemic), the “fraction of GFP-LC3-positive cells” value is 0.29.

Take `CCOC(=O)[C@H](CCc1ccccc1)N[C@@H](C)C(=O)N1CCC[C@H]1C(=O)O.O=C(O)/C=C\C(=O)O` [Enalapril maleate]: the “fraction of GFP-LC3-positive cells” value was determined as 0.395.

In the case of `CCCCC[C@H](O)/C=C/C=C/C=C/[C@H](O)C/C=C\CCCC(=O)O` [8(R),15(S)-DiHETE all trans], the “fraction of GFP-LC3-positive cells” value stood at 0.298.

On to `CC[N+](CC)(CC)CCC(O)(c1ccccc1)C1CCCCC1.[Cl-]` (centres undefined) [Tridihexethyl chloride], for which the “fraction of GFP-LC3-positive cells” value was 0.44.

As to `CCCCCCCCCCCCCCCCOC[C@H](COP(=O)([O-])OCC[N+](C)(C)C)OC(=O)NC`, the “fraction of GFP-LC3-positive cells” value is 0.4228 ± 0.0025.

As for `NC(=O)N/N=C/c1ccc([N+](=O)[O-])o1` [Nitrofural], the “fraction of GFP-LC3-positive cells” value was 0.493.

As for `CCC1NC(=O)c2cc(S(N)(=O)=O)c(Cl)cc2N1` (centres undefined) [Quinethazone], the “fraction of GFP-LC3-positive cells” value was 0.417.

As for `CN(C)CCCSC(=N)N.Cl.Cl` [Dimaprit dihydrochloride], the “fraction of GFP-LC3-positive cells” value turned out to be 0.45.

In the case of `Nc1nc(=O)[nH]cc1F` [Flucytosine], the “fraction of GFP-LC3-positive cells” value turned out to be 0.296.

Take `Cl.Clc1ccccc1CN1CCc2sccc2C1` [Ticlopidine hydrochloride]: the “fraction of GFP-LC3-positive cells” value came to 0.403.

On to `CN[C@H]1CC[C@@H](c2ccc(Cl)c(Cl)c2)c2ccccc21` [Sertraline], for which the “fraction of GFP-LC3-positive cells” value was found to be 0.311.

Consider `Oc1ccc(-c2nc(-c3ccc(F)cc3)c(-c3ccncc3)[nH]2)cc1`, for which the “fraction of GFP-LC3-positive cells” value was 0.524 and 0.566.

For the molecule `N=C(N)NCCC[C@H](NC(=O)[C@@H]1CCCN1C(=O)[C@H](N)Cc1ccccc1)C(=O)CCl`, the “fraction of GFP-LC3-positive cells” value came out at 0.502.

For `CC(=O)N[C@@H](CC(C)C)C(=O)N[C@@H](CC(C)C)C(=O)N[C@H](C=O)CCCNC(=N)N` [Leupeptin], the “fraction of GFP-LC3-positive cells” value was found to be 0.392.

In the case of `CCCC[C@@H](C=O)NC(=O)[C@H](CC(C)C)NC(=O)[C@H](CC(C)C)NC(C)=O`, the “fraction of GFP-LC3-positive cells” value was found to be 0.93.

As to `CSCC[C@@H](C=O)NC(=O)[C@H](CC(C)C)NC(=O)[C@H](CC(C)C)NC(C)=O`, the “fraction of GFP-LC3-positive cells” value turned out to be 0.448.

Turning to `CCOC(=O)/N=c1/c[n+](N2CCOCC2)[n-]o1` [Molsidomine], the “fraction of GFP-LC3-positive cells” value came out at 0.473.

`CCC[C@@H]1C[C@@H](C(=O)N[C@@H]([C@H]2O[C@H](SC)[C@H](O)[C@@H](O)[C@@H]2O)[C@@H](C)O)N(C)C1.Cl` [Lincomycin hydrochloride]: the “fraction of GFP-LC3-positive cells” value stood at 0.505.

`CS(=O)(=O)c1ccc([C@@H](O)[C@@H](CF)NC(=O)C(Cl)Cl)cc1` [Florfenicol]: the “fraction of GFP-LC3-positive cells” value amounted to 0.355.

Regarding `CN(C)c1ccc(/C=C2\C(=O)Nc3ccccc32)cc1`, the “fraction of GFP-LC3-positive cells” value is 0.441 and 0.394.

Regarding `COC(=O)Nc1nc2cc(C(=O)c3ccccc3)ccc2[nH]1` [Mebendazole], the “fraction of GFP-LC3-positive cells” value came to 0.9.

For the molecule `O=C(O)c1ccc2nc(-c3ccccc3)c(-c3ccccc3)nc2c1`, the “fraction of GFP-LC3-positive cells” value came to 0.507.

As for `COC(=O)Nc1nc2cc(C(=O)c3cccs3)ccc2[nH]1` [nocodazole], the “fraction of GFP-LC3-positive cells” value stood at 0.612.

For `COC(=O)Nc1nc2cc(C(=O)c3cccs3)ccc2[nH]1` [Nocodazole], the “fraction of GFP-LC3-positive cells” value worked out at 0.916.

`CC(C(=O)O)c1ccc(C(=O)c2cccs2)cc1` (centres undefined) [Suprofen]: the “fraction of GFP-LC3-positive cells” value came to 0.46.

On to `CC(C(=O)O)c1cccc(C(=O)c2ccccc2)c1` (centres undefined) [Ketoprofen], for which the “fraction of GFP-LC3-positive cells” value was 0.499.

Turning to `Cc1cc(C2CCCCC2)n(O)c(=O)c1.NCCO` [Ciclopirox ethanolamine], the “fraction of GFP-LC3-positive cells” value came out at 0.809.

Regarding `Cc1cc(=O)n(-c2ccccc2)n1C` [Antipyrine], the “fraction of GFP-LC3-positive cells” value came to 0.36.

`CC(C)COCC(CN(Cc1ccccc1)c1ccccc1)N1CCCC1` (centres undefined): the “fraction of GFP-LC3-positive cells” value turned out to be 0.621.

As to `CCCCC[C@H](O)/C=C/C=C\C/C=C\C/C=C\CCCC(=O)O`, the “fraction of GFP-LC3-positive cells” value amounted to 0.405 ± 0.089.

(Values after the supplement of paper PMC6953052.)
